In all, about 1,400 sequences were measured (“thermal melting temperature (Tm) of peptide-HLA complex”: median about 60, lowest 2% from about 45 on). The entries come from a sample that favours the lowest values as a whole.
The sequences below were run against HLA-B*07:02 (assay: thermal melting temperature (Tm) of peptide-HLA complex; higher = more thermostable pHLA complex). Conditions: C1R-B*07:02.
Work on SPRGAGYLF yielded a thermal melting temperature of 63 °C. SPHPGLLL showed a thermal melting temperature of 61 °C. QPNLKLLAM showed a thermal melting temperature of 62.9 °C. QPRNLLLAL showed a thermal melting temperature of 61.2 °C. Sequence FIRNRTLQL has a thermal melting temperature of 61.5 °C. In the case of KPNHTLVLL, the thermal melting temperature is reported as 59.2 °C. Sequence SPLVSRLTL has a thermal melting temperature of 61.4 °C. APRSVAVSSI showed a thermal melting temperature of 59.4 °C. MPKLRVLEL was tested, and the thermal melting temperature was 57.1 °C. RPNGTKVAVL gave a thermal melting temperature of 60.1 °C. LPHEVDKSEL was tested, and the thermal melting temperature was 44.8 °C. Work on FPRSVVEFL yielded a thermal melting temperature of 62 °C. For MPARWLTHL, the thermal melting temperature was 55 °C. For RPKTPPVVI, the thermal melting temperature was 59.6 °C. QPRSPGPDYSL showed a thermal melting temperature of 57.7 °C. LPRTIFPTSTI gave a thermal melting temperature of 62.8 °C.
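Further: lysates heated 10 min at 37–73 °C, complexes pulled down with pan-HLA I antibody, peptide signal by DIA-MS relative to 37 °C, Tm where half the complex is unfolded.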
